PubChem BioAssay (NCI)
About 79,000 compounds went through this panel and 15% of them were active in at least one assay; those are over-represented in the sample as a whole. No stated cut-off is given here; in the data, active means growth inhibition above about 70%; inactive means the rest. Where a SMILES comes first, the peptide text is derived from it. The star is where a group is joined. Boc = CC(C)(C)OC(=O)*; OBn = c1ccc(CO*)cc1

How the values were obtained:
[1] = NCI Yeast Anticancer Drug Screen. Data for the rad50 strain (AID 155);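 further: 0% = growth of vehicle-only cultures of the same strain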; conditions: S. cerevisiae rad50 strain growth inhibition; at 50.0 µM; stronger effect = higher value
Summary of the method: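 Relative growth inhibition (compound vs vehicle) was measured in yeast with a defined repair-gene alteration.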

[2] = NCI Yeast Anticancer Drug Screen. Data for the mec2-1 strain (AID 157); conditions: S. cerevisiae mec2-1 strain, at 50.0 µM, stronger effect = higher value
Summary of the method: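 Vehicle-treated cultures served as reference for growth inhibition of compound-exposed mec2-1 yeast.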

[3] = NCI Yeast Anticancer Drug Screen. Data for the sgs1 mgt1 strain (AID 161);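 further: 0% = growth of cultures given vehicle only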; conditions: S. cerevisiae sgs1 mgt1 strain, at 50.0 µM, stronger effect = higher value
Summary of the method: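 Test agents were incubated with a DNA-repair-mutant yeast strain. Growth was then read and compared against vehicle-treated controls.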

[4] = NCI Yeast Anticancer Drug Screen. Data for the cln2 rad14 strain (AID 165);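 further: 0% = growth equal to vehicle treated cultures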; conditions: S. cerevisiae cln2 rad14 strain, at 50.0 µM, stronger effect = higher value
Summary of the method: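 Each compound was tested on cln2 rad14 yeast. Inhibition of growth was calculated against vehicle-exposed controls.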

[5] = NCI Yeast Anticancer Drug Screen. Data for the bub3 strain (AID 167); conditions: S. cerevisiae bub3 mutant strain, at 50.0 µM, stronger effect = higher value
Summary of the method: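 Screening used yeast with an engineered genetic alteration affecting cell cycle control. Compound-exposed cultures were compared with vehicle cultures, and reduced growth was taken as inhibition.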

[6] = NCI Yeast Anticancer Drug Screen. Data for the mlh1 rad18 strain (AID 175); conditions: S. cerevisiae mlh1 rad18 strain growth inhibition; at 50.0 µM; stronger effect = higher value
Summary of the method: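 Vehicle-treated cultures served as the reference for growth inhibition in a yeast strain carrying DNA damage repair alterations exposed to each compound.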

Measured: growth inhibition

CCc1n[nH]c(=O)n1N1C(=O)CCC1=O
inactive: [1] 4.25% | [2] 18.4% | [3] -11.7% | [4] 5.4% | [5] -23.8% | [6] 23.2%

CCOC(=O)c1[nH]c(CC(=O)O)c(C(=O)O)c1C
inactive: [1] 15.7% | [2] 26.4% | [3] 24.4% | [4] 0.4% | [5] 16.4% | [6] 15.2%

CCN(CC)Cc1cc(-n2cnc3c(=S)nc[nH]c32)ccc1O
inactive: [1] -3.15% | [2] -12.4% | [3] -8.8% | [4] 3.45% | [5] -5.65% | [6] -3.2%

COc1cc(/C=N/NC2=NCCN2)ccc1O
inactive: [1] 24.4% | [2] 11.8% | [3] 13.2% | [4] 14.8% | [5] 18.9% | [6] 11.8%

COc1cccc(OC)c1OC(=O)/C=C\C(=O)Oc1c(OC)cccc1OC
inactive: [1] 29.9% | [2] -8.65% | [3] 18.8% | [4] -3.75% | [5] -2.05% | [6] 20.8%

O=C1NNC=Nc2ccc(cc2)S(=O)(=O)c2ccc(cc2)N=CNNC1=O
inactive: [1] 41.5% | [2] -1.9% | [3] -20.1% | [4] -9.15% | [5] -5.85% | [6] -45.9%

O=[N+]([O-])c1c(F)cc(F)cc1F
inactive: [1] -11% | [2] 5.75% | [3] -5.15% | [4] -19.9% | [5] 2.55% | [6] -6.65%

Cc1cc(S(=O)(=O)Cl)ccc1Cl
inactive: [1] 14.6% | [2] 1.3% | [3] -0.6% | [4] -29.2% | [5] 9.05% | [6] 7.6%

c1coc(CNc2ncnc3nccnc23)c1
inactive: [1] -16.9% | [2] -4.35% | [3] -15.6% | [4] -20.2% | [5] -32.5% | [6] -4.45%

NC(=O)Cc1c[nH]c2ccc(Br)cc12
inactive: [1] -24.1% | [2] -53.8% | [3] -8.4% | [4] 11.4% | [5] -20.7% | [6] -13.2%

Cc1ccc(-c2cc(=O)c3cc(C)c(C)c(C#N)c3o2)cc1
inactive: [1] -10.2% | [2] -5.75% | [3] -13.8% | [4] -1.7% | [5] -22.4% | [6] 6.45%

Cc1ccc(S(=O)(=O)OCC2CCC(=O)N2)cc1 (stereo not given)
inactive: [1] 20.4% | [2] -13.2% | [3] 0.5% | [4] -3.15% | [5] -3.9% | [6] 27.1%

CC(=O)OC1C=CC(OC(C)=O)C2C1[C@H]1C3C=CC=CC3[C@@H]2S1=O (stereo not given in full)
inactive: [1] -36.8% | [2] -35.8% | [3] -17.2% | [4] -6.5% | [5] 6.25% | [6] -27.1%

Nc1ccn(C2OC(COP(=O)(O)O)C(O)C2O)c(=O)n1 (stereo not given) (tested in a mixture with another compound)
inactive: [1] -3.8% | [2] -4.25% | [3] -0.75% | [4] -44.4% | [5] 1.15% | [6] 14.1%

CCCC(=O)NC(C)(C)C
inactive: [1] 8.8% | [2] -5.3% | [3] -33.9% | [4] 2.9% | [5] 6.2% | [6] -21%

COc1ccc(C2OC(=N)C(=S)N2C)cc1O (stereo not given)
inactive: [1] -5.9% | [2] -15.6% | [3] -13.2% | [4] -22.7% | [5] 2.5% | [6] -4.15%

Cc1ccc(NC(=O)CCCC(=O)C(C#N)c2nc3ccccc3s2)cc1C (stereo not given)
inactive: [1] 10.9% | [2] 14.6% | [3] -9.8% | [4] 0.7% | [5] -7.35% | [6] 15.1%

CC(C)CC(NC(=O)OC(C)(C)C)C(=O)NC(CCC(=O)OCc1ccccc1)C(N)=O (stereo not drawn) (Boc-Leu-Glu(OBn)-NH2; configuration not given here)
inactive: [1] 19.1% | [2] -8.9% | [3] 8.65% | [4] 19.9% | [5] 24.4% | [6] 4.65%

CC(=O)OC1CCC2(C)C(=CCC3C2CCC2(C)C(/C(C)=N/NC(N)=O)CCC32)C1 (stereo not given)
inactive: [1] 14.4% | [2] -2.8% | [3] -0.1% | [4] -39.6% | [5] -0.6% | [6] -0.5%

O=S(=O)(c1ccccc1)C1C2CCC(O2)C1S(=O)(=O)c1ccccc1 (stereo not given)
inactive: [1] 19.4% | [2] 7.8% | [3] 15.7% | [4] 30.9% | [5] 29.6% | [6] 10.1%
